In PubChem BioAssay AID1159580 (chemical genetic matrix, 2015):
About 2,000 (36%) of roughly 5,500 compounds were called active. Not shown: some 18% with an inconclusive outcome. No stated cut-off is given here; in the data, active means normalized growth mostly below about 0.91 (no sharp cut-off); inconclusive means no clear call, values can overlap the other calls; inactive means mostly above about 0.92. The list shows a part of the results.

Experiment: chemical genetic growth profiling, strain panel (AID 1159580);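 further: tested at 20 µM; growth read once vehicle control cultures reached saturation at 30 °C; 1 = growth at the plate median or of vehicle wells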
Conditions: S. cerevisiae deletion strains, growth OD

Measured: normalized growth

CC1(C)S[C@@H]2[C@H](NC(=O)[C@H](C(=O)O)c3cccs3)C(=O)N2[C@H]1C(=O)O
inactive: locus YAL021C, strain ccr4, stronger effect = lower value 0.996 | locus YAL026C, strain drs2, stronger effect = lower value 1.02 | locus YAL030W, strain snc1, stronger effect = lower value 1.01 | locus YBL061C, strain skt5, stronger effect = lower value 1.01 | locus YBR009C, strain hhf1, stronger effect = lower value 1.03 | locus YBR023C, strain chs3, stronger effect = lower value 1.01 | locus YBR171W, strain sec66, stronger effect = lower value 1.03 | locus YBR231C, strain swc5, stronger effect = lower value 1.02 | locus YBR279W, strain paf1, stronger effect = lower value 1.01 | locus YCL011C, strain gbp2, stronger effect = lower value 1.01 | locus YCL016C, strain dcc1, stronger effect = lower value 0.998 | locus YCL061C, strain MRC1, stronger effect = lower value 1.01 | locus YCL069W, strain vba3, stronger effect = lower value 0.999 | locus YCR088W, strain abp1, stronger effect = lower value 0.996 | locus YDL005C, strain med2, stronger effect = lower value 1.01 | locus YDL040C, strain nat1, stronger effect = lower value 0.999 | locus YDR001C, strain nth1, stronger effect = lower value 1 | locus YDR069C, strain doa4, stronger effect = lower value 1.04 | locus YDR137W, strain rgp1, stronger effect = lower value 1.02 | locus YDR159W, strain sac3, stronger effect = lower value 1.01 | locus YDR195W, strain ref2 1.02 | locus YDR297W, strain sur2, stronger effect = lower value 1.01 | locus YDR334W, strain swr1, stronger effect = lower value 1 | locus YDR335W, strain msn5, stronger effect = lower value 1.01 | locus YDR392W, strain spt3, stronger effect = lower value 1.01 | locus YEL003W, strain gim4, stronger effect = lower value 1.01 | locus YEL037C, strain rad23, stronger effect = lower value 0.973 | locus YEL061C, strain CIN8 (second series), stronger effect = lower value 0.991 | locus YER015W, strain faa2, stronger effect = lower value 1.01 | locus YER016W, strain bim1, stronger effect = lower value 1 | locus YER111C, strain swi4, stronger effect = lower value 1.01 | locus YER155C, strain BEM2 (second series), stronger effect = lower value 1.04 | locus YFR010W, strain ubp6, stronger effect = lower value 1 | locus YGL167C, strain pmr1, stronger effect = lower value 1.01 | locus YGL173C, strain kem1, stronger effect = lower value 1.01 | locus YGL227W, strain vid30, stronger effect = lower value 1 | locus YGL240W, strain doc1, stronger effect = lower value 1.04 | locus YGL253W, strain hxk2, stronger effect = lower value 0.998 | locus YHR013C, strain ard1, stronger effect = lower value 1.03 | locus YHR027C, strain rpn1, stronger effect = lower value 1 | locus YHR030C, strain SLT2, stronger effect = lower value 1.01 | locus YHR079C, strain IRE1, stronger effect = lower value 1.02 | locus YHR142W, strain chs7, stronger effect = lower value 0.957 | locus YJL092W, strain hpr5, stronger effect = lower value 1 | locus YJL095W, strain BCK1 (second series), stronger effect = lower value 1 | locus YJL095W, strain BCK1, stronger effect = lower value 0.974 | locus YJL115W, strain asf1, stronger effect = lower value 1 | locus YJL129C, strain trk1, stronger effect = lower value 1.01 | locus YJL154C, strain vps35, stronger effect = lower value 0.999 | locus YJL164C, strain tpk1, stronger effect = lower value 0.999 | locus YJL166W, strain qcr8, stronger effect = lower value 1.01 | locus YJL187C, strain SWE1, stronger effect = lower value 1.02 | locus YJR066W, strain TOR1, stronger effect = lower value 0.952 | locus YKL160W, strain elf1, stronger effect = lower value 1.01 | locus YKR026C, strain gcn3, stronger effect = lower value 0.991 | locus YKR091W, strain srl3, stronger effect = lower value 1.01 | locus YLL001W, strain dnm1, stronger effect = lower value 0.999 | locus YLL026W, stronger effect = lower value 1.01 | locus YLL041C, strain sdh2, stronger effect = lower value 1.01 | locus YLR027C, strain aat2, stronger effect = lower value 1.01 | locus YLR113W, strain HOG1, stronger effect = lower value 0.971 | locus YLR221C, strain rsa3, stronger effect = lower value 0.989 | locus YLR258W, strain gsy2, stronger effect = lower value 1.02 | locus YLR262C, strain YPT6 (second series), stronger effect = lower value 0.996 | locus YLR320W, strain mms22, stronger effect = lower value 1.01 | locus YLR342W, strain FKS1, stronger effect = lower value 1.01 | locus YLR357W, strain rsc2, stronger effect = lower value 1.07 | locus YLR370C, strain arc18, stronger effect = lower value 1.01 | locus YLR384C, strain iki3, stronger effect = lower value 0.994 | locus YML120C, strain ndi1, stronger effect = lower value 1.01 | locus YMR058W, strain fet3, stronger effect = lower value 1.02 | locus YMR125W, strain sto1, stronger effect = lower value 1.03 | locus YMR129W, stronger effect = lower value 1 | locus YMR205C, strain PFK2, stronger effect = lower value 1.03 | locus YMR231W, strain pep5, stronger effect = lower value 1.01 | locus YNL071W, strain lat1, stronger effect = lower value 1.01 | locus YNL183C, strain NPR1, stronger effect = lower value 0.96 | locus YNL209W, strain ssb2, stronger effect = lower value 1.01 | locus YNL248C, strain rpa49, stronger effect = lower value 0.991 | locus YNL322C, strain KRE1 (second series), stronger effect = lower value 1.01 | locus YNR049C, strain mso1, stronger effect = lower value 0.994 | locus YOR001W, strain rrp6, stronger effect = lower value 1 | locus YOR070C, strain gyp1, stronger effect = lower value 0.999 | locus YOR080W, strain dia2, stronger effect = lower value 1.02 | locus YOR083W, strain WHI5, stronger effect = lower value 1 | locus YOR106W, strain vam3, stronger effect = lower value 1 | locus YOR231W, strain MKK1, stronger effect = lower value 1.02 | locus YOR265W, strain rbl2, stronger effect = lower value 0.998 | locus YOR270C, strain vph1, stronger effect = lower value 1 | locus YOR290C, strain snf2, stronger effect = lower value 1.01 | locus YPL051W, strain arl3, stronger effect = lower value 1 | locus YPL078C, strain atp4, stronger effect = lower value 0.989 | locus YPL106C, strain sse1, stronger effect = lower value 1.03 | locus YPL240C, strain hsp82, stronger effect = lower value 0.986 | locus YPL256C, strain CLN2, stronger effect = lower value 1.03
